This is an account of results in paper PMC5540273 (PLoS ONE, 2017).

Settings in all cases: concentration: 1 μM,replicates: in singlicate; n = 1
Test [1] deals with T1, RSK4(Kin.Dom.1-N-terminal).
T1 construct: gene RPS6KA6

Test [2] has as its system T2, RSK4(Kin.Dom.2-C-terminal).
T2 construct: gene RPS6KA6

In test [3] the test system is S6K1.
For test [4], the system named is SBK1.
The test system of test [5] is SGK2.
The test system of test [6] is SGK3.
For test [7], the system named is SGK.
The subject of test [8] is SIK2.
Test [9] deals with SIK.
Test [10] relates to SLK.
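Further: KINOMEscan kinase panel screen.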

For `CN1CCN(CCNc2nc3cc(Oc4ccc(NC(=O)Nc5cc(C(F)(F)F)ccc5F)cc4)ccc3[nH]2)CC1.Cl.Cl` [GW768504], the “%Inh” value in test [1], in [2], in test [3], in test [4], in [5] and in [6] was 0% in each case. Moreover, the “%Inh” value in test [7] is given as 0%; in test [8], 0%; in [9] it was 0%; in [10], 7%.

Consider `CC(C(=O)NC1CCN(c2ccnc(Nc3ccc(F)cc3)n2)C1)c1ccc(Cl)cc1` (stereo not drawn) [GSK1379713], for which the “%Inh” value in test [1] was 0%; in [2] it was 0%; in test [3], 0%; in test [4], 7%; in test [5], 0%; in [6], 0%. In addition, the “%Inh” value stood at 0% in [7], 0% in test [8], 0% in [9] and 17% in [10].

`O=c1[nH]cc(-c2ccc(O)cc2)c2sc(-c3ccncc3)cc12` [GSK1033723]: the “%Inh” value in test [1] stood at 0%; in test [2], 15%; in [3] it was 0%; in test [4], 9%; in [5], 0%; in [6], 2%. The “%Inh” value amounted to 0% in test [7], 0% in test [8], 0% in test [9] and 1% in test [10].

Consider `c1ccc(Oc2ccc(Nc3ccnc4ccc(-c5ccccn5)cc34)cc2)cc1` [GW407034], for which the “%Inh” value stood at 4% in [1]; 14% in test [2]; 2% in test [3]; 60% in [4]; 0% in [5]; 0% in [6]. In addition, the “%Inh” value is recorded as 0% in [7], 0% in test [8], 0% in [9] and 10% in test [10].

As to `Cc1ccc(Nc2ccnc(Nc3ccc4c(c3)CS(=O)(=O)C4)n2)cc1O.Cl` [GW579362], the “%Inh” value is listed as 0% in [1]; 35% in test [2]; 1% in test [3]; 55% in [4]; 0% in [5]; 9% in [6]. In addition, the “%Inh” value in test [7] worked out at 0%; in test [8], 60%; in test [9] it was 58%; in test [10], 99.2%.

With `Nc1nccc(-c2ccc3c(N)n[nH]c3c2)n1` [GSK1034945], the “%Inh” value in [1] worked out at 59%; in [2], 24%; in test [3], 1%; in [4], 25%; in test [5], 4%; in test [6], 24%. Besides, the “%Inh” value in test [7] was 0%; in [8], 0%; in [9], 0%; in test [10] it was 25%.

Regarding `CC(=O)Nc1ccc(-c2cc3ncnc(SCC(=O)O)c3s2)cc1`, the “%Inh” value is reported as 13% in test [1]; 18% in [2]; 0% in test [3]; 22% in test [4]; 0% in test [5]; 39% in test [6]. Further, the “%Inh” value in [7] worked out at 0%; in test [8], 24%; in [9], 6%; in [10], 18%.

As to `Cl.Nc1n[nH]c2cc(-c3ccccn3)ccc12` [GSK2189892], the “%Inh” value in test [1] was determined as 3%; in test [2], 0%; in test [3], 0%; in [4] it was 28%; in [5] it was 0%; in [6] it was 0%. Moreover, the “%Inh” value in test [7] is given as 0%; in [8], 0%; in test [9] it was 0%; in [10], 14%.

For `COC(=O)Nc1nc2cc(Oc3ccc(NC(=O)Nc4cc(C(F)(F)F)ccc4Cl)cc3)ccc2[nH]1.Cl` [GW697465], the “%Inh” value is on record as 0% in [1]; 25% in test [2]; 23% in test [3]; 1% in test [4]; 0% in test [5]; 0% in [6]. In addition, the “%Inh” value in test [7] is given as 2%; in test [8] it was 0%; in [9], 0%; in test [10], 63%.

With `CS(=O)c1ccc(-c2coc3ccc(-c4n[nH]c(=O)o4)cc23)cc1` (stereo not drawn), the “%Inh” value in test [1] is listed as 6%; in [2] it was 27%; in test [3] it was 3%; in test [4], 85%; in test [5], 12%; in [6] it was 15%. Also, the “%Inh” value in test [7] is 31%; in [8], 11%; in [9], 2%; in test [10] it was 9%.

On to `COc1cc2c(Nc3ccc(NC(=O)c4ccccc4)cc3)ncnc2cc1OCCCN1CCOCC1` [GSK301329], for which the “%Inh” value in [1] was 0%; in test [2] it was 0%; in test [3] it was 24%; in test [4], 14%; in [5], 2%; in test [6], 1%. The “%Inh” value in [7] was determined as 0%; in test [8], 4%; in test [9], 2%; in test [10], 58%.

Consider `O=C(Nc1ccc(Oc2ccc3nc(NC(=O)C4CC4)cn3n2)c(F)c1)c1cccn(-c2ccccc2)c1=O`, for which the “%Inh” value in test [1], in test [2], in test [3], in test [4], in test [5] and in test [6] was 0% in each case. Besides, the “%Inh” value in test [7] is on record as 0%; in test [8], 8%; in [9] it was 59%; in [10], 0%.

As to `CN(c1ccc2c(c1)nc(NCc1ccc(F)cc1)n2C)c1ccnc(Nc2ccc(CS(C)(=O)=O)cc2)n1.Cl` [GW813244], the “%Inh” value in test [1] was 16%; in [2] it was 0%; in test [3] it was 11%; in test [4], 10%; in test [5], 18%; in test [6], 0%. In addition, the “%Inh” value is recorded as 17% in test [7], 39% in [8], 0% in test [9] and 61% in test [10].

As to `C[C@@H]1CCN(C(=O)N2CCCC2)C[C@@H]1N(C)c1ncnc2[nH]ccc12`, the “%Inh” value was 18% in test [1]; 31% in [2]; 2% in [3]; 19% in test [4]; 3% in [5]; 27% in [6]. Moreover, the “%Inh” value in [7] came to 0%; in test [8], 6%; in test [9], 11%; in [10], 21%.

For `CCn1c(-c2nonc2N)nc2cncc(CNC3CCNCC3)c21.Cl` [SB-747651], the “%Inh” value in test [1] stood at 10%; in test [2], 25%; in test [3], 60%; in test [4] it was 25%; in [5] it was 7%; in [6] it was 43%. Moreover, the “%Inh” value is given as 0% in [7], 0% in [8], 0% in test [9] and 9% in [10].
